We go through 32 compounds from PubChem BioAssay AID1347076 (National Center for Advancing Translational Sciences (NCATS), 2019).

Among all 400,000 compounds or so, about 13,000 (3.2%) were called active. Roughly 18% stayed inconclusive and do not appear here. The call rests on the fitted dose curve; in most records, active means well fitted cell-killing curve with a large enough effect; inconclusive means small, poorly fitted or top-dose-only effect, or effect the other way; inactive means flat fitted curve, though single readings scatter. Many of the other results were omitted from the sample, so actives are more common in it than they were.
On the % scale 0 is the no-effect control and ±100 the full control effect; potency means the concentration at half of the fitted maximal effect.

The nature of the experiment: qHTS assay for MDR1-selective chemotherapeutics: Primary screen using the drug-selected MDR subline cells KB-V1. Further: nearly all actives have a fitted effect of over 60% in size. The note with it: KB-V1 MDR cells viability, CellTiter-Glo, 72 h; series mostly up to 46.1 µM; activity change, negative = cytotoxicity: at the top concentration. The procedure, abridged: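 Luminescent ATP read-out (CellTiter-Glo, 10 min) measures survival of drug-selected KB-V1 MDR cells after 72 h, 37 degrees C compound exposure. Medium: phenol-red-free DMEM, 10% FBS. Values from fitted concentration-response curves.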
`O=C(Nc1cccc2ccccc12)N1CCC2(CC1)OCCO2`: the “activity change, negative = cytotoxicity” value is 12.5% (inactive). Turning to `C[C@]12CCC3C(CC[C@H]4C[C@@H](O)CC[C@]34C)C1CC[C@@H]2O` (some centres not stated), the “activity change, negative = cytotoxicity” value is 1.24% (inactive). As for `CC1CCC(N(C)C2CCN(C)CC2)CC1` (configuration not stated), the “activity change, negative = cytotoxicity” value is 4.09% (inactive). For the compound `Cc1ccccc1NC(=O)COC(=O)c1cc(C)n(C2CC2)c1C`, the Potency was 13 µM (active). On to `CCCCCCN=C(CC)c1c(O)n(CCCC)c(=O)[nH]c1=O`, for which the Potency was 5.17 µM (active). `N#Cc1c(Cl)c(Cl)c(Cl)c(C#N)c1Cl`: the “activity change, negative = cytotoxicity” value is 8.82% (inactive).

In the case of `COC(=O)CN(CCCl)P1(=O)OCCCN1CCCl` (configuration not stated), the “activity change, negative = cytotoxicity” value was -18.1% (inactive). Regarding `O=C(c1ccccc1[N+](=O)[O-])N1CCC2(CC1)OCCO2`, the “activity change, negative = cytotoxicity” value is 0% (inactive). Same read-out and setting: in the case of `CCn1cc(CN2CCCC(C(=O)c3cccc(C(F)(F)F)c3)C2)cn1` (configuration not stated) it was 4.08% (inactive); in that of `O=C(O)/C=C/c1ccc2c(c1)OCO2`, -4.19% (inactive); in that of `OCC#CC[N+]1(CC#Cc2ccccc2)CCCC1`, 26.7% (inactive). Regarding `COc1cc(-n2c(=S)[nH]c3ccc(C)cc3c2=O)c(Cl)cc1Cl`, the Potency is 9.2 µM (active). In the case of `C[C@H]1CN([C@@H](C)CO)C(=O)CCCn2nncc2CO[C@H]1CN(C)C(=O)Oc1cccc2ccccc12`, the “activity change, negative = cytotoxicity” value is 0.932% (inactive). On the same count and under the same terms, in the case of `COC(=O)[C@@H]1C(OC(=O)c2ccccc2)CC2CCC1N2C` (some centres not stated) it was 8.91% (inactive). On to `c1cc2c(c(NC3=NCCCS3)c1)CCCC2`, for which the “activity change, negative = cytotoxicity” value is -16.7% (inactive). On the same count and under the same terms, in the case of `COc1ccc(NC(=O)N2Cc3ccccc3-n3nncc3C2)cc1` it was 0.781% (inactive).

For `CC(=O)C1(O)CCC2C3CCC4=C(Cl)C(=O)CCC4(C)C3CCC21C` (configuration not stated), the “activity change, negative = cytotoxicity” value was -9.43% (inactive). Consider `O=C(COC(=O)c1ccccc1)Nc1ccc(Cl)cc1C(=O)c1ccccc1`, for which the “activity change, negative = cytotoxicity” value was 9.26% (inactive). `CC(C)c1ccc(OCC(=O)N2CCCN(C)CC2)cc1`: the “activity change, negative = cytotoxicity” value is -16.3% (inactive). With `CCOC(=O)CC(SP1(=S)OCC2(CCCCO2)C(C2CCCCO2)O1)C(=O)OCC` (configuration not stated), the “activity change, negative = cytotoxicity” value was -5.39% (inactive). `O=C(CCN1CCCCC1)NCC(=O)Nc1ccc(Br)cc1C(=O)c1ccccc1`: the Potency was 18.4 µM (active). For the compound `O=C1CC(=O)N(Cc2ccccc2)C(=O)N1CCCCCCN1C(=O)CC(=O)N(Cc2ccccc2)C1=O`, the “activity change, negative = cytotoxicity” value is -0.0512% (inactive).

Turning to `O=C(N/N=C/c1c(O)n(Cc2ccccc2)c(=O)[nH]c1=O)c1ccccc1`, the “activity change, negative = cytotoxicity” value was 3.77% (inactive). In the case of `O=C1NCN(c2ccccc2)C12CCN(C(c1cccs1)c1nnnn1C1CCCCC1)CC2` (configuration not stated), the “activity change, negative = cytotoxicity” value was -0.777% (inactive). Same read-out and setting: to `CCC(C)n1c(O)c(/C=N/Nc2nc3c(c(=O)n(C)c(=O)n3C)n2C)c(=O)[nH]c1=S` (configuration not stated) belongs -12.1% (inactive). `O=C(CN1CCCCC1)Nc1ccc(Br)cc1C(=O)c1ccccc1Cl`: the “activity change, negative = cytotoxicity” value was -7.61% (inactive).

With `Cc1nn(-c2ccccc2)c(C)c1NC(=O)COC(=O)Cc1ccccc1`, the “activity change, negative = cytotoxicity” value is -1.45% (inactive). For `c1ccc(N2Cc3ccccc3-n3nncc3C2)nc1`, the “activity change, negative = cytotoxicity” value was 3.38% (inactive). Regarding `c1ccc2c(c1)[I+]c1ccccc1-2`, the Potency is 16.4 µM (active).

As for `O=[N+]([O-])c1cnc2ccc3ccccc3c2c1`, the “activity change, negative = cytotoxicity” value was 3.87% (inactive). As to `CC(C)CN1Cc2cc(N3CCCCC3)ccc2-n2nncc2C1`, the “activity change, negative = cytotoxicity” value is 15.3% (inactive). On to `O=c1[nH]c2ccccc2n1C1CCN(C(c2ccnc3ccccc23)c2nnnn2Cc2ccccc2)CC1` (configuration not stated), for which the “activity change, negative = cytotoxicity” value was -0.478% (inactive).
